# Sampled rows, rich in hits. Any-hit rate of the full collection: about 1.4%.
# BCLXL inh – Bcl-xL (human) inhibition; GST-Bcl-xL / FITC-Bim BH3 peptide fluorescence polarization; 320,000 compounds, 0.7% hits; Q07817; AID 2129; inhibition, % at 10.9 µM;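 active = inhibition above the mean of all tested compounds plus 3 SD, cutoff set per campaign, cut at about 30% in these data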;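 also: 0% = DMSO wells and 100% = unlabeled Bim-BH3 peptide competitor; inhibitors lower millipolarization by displacing the labeled peptide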
# MEX-5 binding – C. elegans MEX-5 TCR-2 RNA binding activity; MEX-5/FITC-TCR2 RNA binding, fluorescence polarization; active compounds read low; activity score (negative = inhibition of binding), % at 10 µM; 300,000 compounds, 0.38% hits;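 active = inhibition past about -25% in most replicates, and total fluorescence under double the plate's negative control median, limit read from the data; inconclusive = replicates evenly split on the limit, or fluorescence at least double controls; inactive = too little inhibition in most replicates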;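 also: 0% = DMSO and -100% = 5 µM competing unlabeled TCR2 RNA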
# EBV gp42 inh – EBV gp42 inhibition; Q1HVG2; Fluorescence polarization binding assay, mP read-out; inhibition, % (tested at 21.74 µM); 220,000 compounds, 0.42% hits; AID 1085; in the data active = inhibition above about 50%
# MCL1-BIM inh – inhibitors of human MCL1 binding to BIM-BH3 peptide. GST-MCL1 / FITC-Bim-BH3 fluorescence polarization. inhibition, % at 10.9 µM. 320,000 compounds, 0.68% hits. Q07820;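 active = inhibition above the mean inhibition of all tested compounds plus 3 SD, set per campaign, cut at about 40% in these data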;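 also: 0% = DMSO wells and 100% = unlabeled Bim-BH3 peptide control; higher means more loss of mP so more displacement of Bim peptide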
# GLD-1 TGE inh – GLD-1-TGE RNA interaction inhibition (C. elegans); purified GLD-1 + fluorescein TGE RNA, fluorescence polarization; inhibition, % at 5.96 µM; 320,000 compounds, 0.44% hits; Q17339; AID 2280;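 active = percent inhibition above a per-plate cutoff, the plate mean of test compounds plus 3 SD, cut at about 30% in these data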;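 also: 0% = DMSO wells with GLD-1 and probe and 100% = wells lacking GLD-1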
# eLon inh – inhibits E. coli Lon protease. inhibition, % at 7.94 µM. purified E. coli Lon protease, fluorescence polarization. AID 602123. 360,000 compounds, 0.42% hits. P0A9M0; in the data active = inhibition above about 13%, passing the limit was not always enough;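 also: 0% = enzyme with probe and DMSO and 100% = no enzyme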
# Target sequence (P0A9M0 whole entry, looked up): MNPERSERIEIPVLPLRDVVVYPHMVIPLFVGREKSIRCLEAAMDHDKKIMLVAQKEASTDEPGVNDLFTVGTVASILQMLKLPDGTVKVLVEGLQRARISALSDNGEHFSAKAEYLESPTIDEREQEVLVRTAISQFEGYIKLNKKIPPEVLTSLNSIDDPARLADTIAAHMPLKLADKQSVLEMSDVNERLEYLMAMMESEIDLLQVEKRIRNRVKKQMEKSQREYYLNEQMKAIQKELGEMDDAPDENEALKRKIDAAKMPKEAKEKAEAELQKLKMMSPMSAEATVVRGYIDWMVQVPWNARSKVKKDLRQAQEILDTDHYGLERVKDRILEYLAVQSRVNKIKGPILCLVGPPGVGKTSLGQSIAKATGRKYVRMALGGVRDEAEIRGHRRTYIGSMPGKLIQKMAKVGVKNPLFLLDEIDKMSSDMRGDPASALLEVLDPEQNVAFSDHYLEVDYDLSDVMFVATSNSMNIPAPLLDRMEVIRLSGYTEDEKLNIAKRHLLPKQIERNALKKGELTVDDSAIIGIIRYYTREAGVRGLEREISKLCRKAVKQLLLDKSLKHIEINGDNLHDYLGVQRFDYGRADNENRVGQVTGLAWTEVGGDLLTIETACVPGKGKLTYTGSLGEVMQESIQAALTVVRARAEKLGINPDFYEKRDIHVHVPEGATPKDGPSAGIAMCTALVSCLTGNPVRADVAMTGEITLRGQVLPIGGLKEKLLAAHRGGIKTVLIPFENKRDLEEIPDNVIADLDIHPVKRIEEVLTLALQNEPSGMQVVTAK
# BCLXL inh confirm – Bcl-xL (human) inhibition, MCL1 counter-screen confirmation | shares compounds with MCL1-BIM inh | GST-Bcl-xL / FITC-Bim BH3 peptide FP binding | inhibition, % at 10.9 µM | 1,700 compounds, 54% hits;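 active = inhibition above a cutoff equal to the mean inhibition of all tested compounds plus 3 SD, cut at about 30% in these data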;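 also: 0% = DMSO wells and 100% = unlabeled Bim BH3 control peptide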
# MCL1 inh confirm – confirmation of human MCL1 and BIM-BH3 interaction inhibitors; shares compounds with MCL1-BIM inh; GST-MCL1 / FITC-Bim-BH3 fluorescence polarization; inhibition, % at 10.9 µM; 1,700 compounds, 61% hits; AID 2168;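 active = inhibition above the average of all tested compounds plus 3 SD, cut at about 40% in these data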;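 also: 0% = DMSO wells and 100% = unlabeled Bim-BH3 control peptide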
# An asterisk follows results filed as active; ? = inconclusive; · = no result given; + = active, no number.
SMILES,BCLXL inh,MEX-5 binding,EBV gp42 inh,MCL1-BIM inh,GLD-1 TGE inh,eLon inh,BCLXL inh confirm,MCL1 inh confirm
COC(=O)CN(c1ccccc1C)S(C)(=O)=O,2,1,-9,83*,-3,5,13,9
CC(C)(C)c1ccc(C(=O)Nc2cccc3c(=O)[nH][nH]c(=O)c23)cc1,29,-1,93*,43*,46*,16,42*,47*
Fc1ccc(C2=CC(c3ccc(Br)o3)n3ncnc3N2)cc1 (centres undefined),180*,·,62*,+,163*,137*,125*,156*
CCN(CC(=O)Nc1c(F)cccc1F)C(=O)c1ccc(N2C(=O)c3ccccc3C2=O)cc1,3,1,·,-3,9,-6,·,·
O=C(N=Nc1c(O)[nH]c2ccccc12)c1cc(-c2cccs2)[nH]n1,15,-3,49,43*,-5,7,12,31
c1ccc(CNc2ccccn2)cc1,5,-1,·,7,0,1,·,·
O=C(Cc1ccccc1F)Nc1ccccc1-c1ccccc1,-2,0,-8,-1,4,1,·,·
Cc1nn(-c2ccccc2)c2c1C(c1ccc(O)c(O)c1)N1C(=N2)C(Nc2ccccc2)=Nc2ccccc21 (centres undefined),64*,-1,85*,70*,95*,3,18,19
CC(=O)OCC1=C(C(=O)O)N2C(=O)C(NC(=O)c3ccc(COc4cccc(Cl)c4Cl)o3)C2SC1 (centres undefined),29,-4,3,51*,-1,9,18,66*
O=C1NCC(COCc2ccccc2)O1 (centres undefined),26,0,-18,54*,12,-10,10,12
O=C(NC1CCCCC1)c1nc(C2CCNCC2)oc1-c1ccccc1,·,·,·,·,·,-8,·,·
O=C1C=C(O)c2c(O)cc(O)c(O)c2C1=O,27,-100*,·,95*,7,-3,27,97*
O=C1c2ccccc2-c2onc3ccc(NCCCn4ccnc4)c1c23,+,?,-41,+,198*,·,181*,200*
Cc1ccccc1OCC(=O)N/N=C/c1ccc([N+](=O)[O-])o1,11,3,-10,18,1,-8,·,·
CCc1ccc(N2CC(C(=O)OCc3nc4ccsc4c(=O)[nH]3)CC2=O)cc1 (centres undefined),24,·,·,41*,17,-21,33*,49*
COc1ccc(NC(C)=O)cc1NC(=O)CSc1nnc(-c2ccncc2)n1C,5,4,-3,3,6,8,·,·
CCN(CC(=O)NCc1cccs1)C(=O)c1ccc(NS(=O)(=O)c2ccc(C(C)=O)cc2)cc1,0,1,·,5,4,-8,·,·
O=S(=O)(NCCc1ccccc1)c1ccc(Br)cc1,-2,0,·,1,2,9,·,·
CN1CC=C2C(C#N)=C(N)C(C#N)(C#N)[C@H](c3cccs3)[C@H]2C1,112*,-68*,36,118*,79*,109*,63*,71*
COc1ccccc1C1C=C(c2ccc(Cl)cc2)Nc2nc(NS(C)(=O)=O)nn21 (centres undefined),66*,-15,22,71*,71*,·,46*,59*
C=CCn1c(CSc2ccccc2[N+](=O)[O-])n[nH]c1=S,18,-2,·,46*,0,-5,28,46*
CCCSc1nnc(NC(=O)CSc2sc3c(O)cc(=O)[nH]c3c2C#N)s1,19,-2,·,39,2,-1,·,·
Cc1oc(/N=C/c2ccccc2O)c(C#N)c1C,13,-2,-10,9,18,6,·,·
COc1cccc(C(=O)Nc2ccc3c(c2)C(=O)c2ccccc2C3=O)c1,17,1,30,77*,1,0,8,34
COc1ccc2c(c1)c1nc3ccccc3nc1n2CC(=O)OC(C)C,60*,?,91*,59*,8,-6,106*,140*
SMILES,BCLXL inh,MEX-5 binding,EBV gp42 inh,MCL1-BIM inh,GLD-1 TGE inh,eLon inh,BCLXL inh confirm,MCL1 inh confirm
O=C(O)C1Nc2ccc(OC(F)(F)F)cc2C2C=CCC12 (centres undefined),48*,-17,·,106*,0,·,15,67*
CC1CCC(NC(=O)c2[nH]c(C(F)(F)F)nc2-c2ccccc2)CC1 (centres undefined),·,·,·,·,·,-2,·,·
O=C(NC(=S)N1CCCCCC1)c1ccc(Cl)cc1Cl,2,2,-7,43*,-7,-12,11,6
Cc1ccccc1-c1cc(=O)c2c(O)cccc2o1,5,1,-21,3,1,-4,·,·
CCOc1cc(C(=O)N(CC)CC(=O)Nc2c(F)cccc2F)ccc1OCC(=O)N1CCOCC1,·,·,·,·,·,-5,·,·
C=C(C)Cn1c2ccc(NC(=O)NCCc3ccccc3)cc2c(=O)n1C,·,·,·,·,·,0,·,·
CN(C)c1ncc(C2=C(Cl)C(=O)C(N3CCCC3)=C(Cl)C2=O)s1,57*,-17,-37,91*,16,17,63*,85*
C=CCn1c(=O)/c(=C/c2cc(OC)c(OC)c(OC)c2)s/c1=C(/C#N)c1nc2ccccc2n1C,112*,?,96*,123*,1,1,145*,169*
O=C(O)c1cc([N+](=O)[O-])ccc1NCc1ccccc1Cl,10,0,-12,5,5,-3,·,·
COc1cccc(COC(=O)C2CC(=O)N(Cc3ccc(C)cc3)C2)c1OC (centres undefined),4,2,·,-2,5,0,·,·
CCOC(=O)c1c(OCC)[nH]c2c1cc(O)c1ccccc12,16,-1,-12,42*,16,3,56*,73*
COC(=O)[C@H](Cc1ccccc1)N1C/C=C\COc2c(Cl)cc(Cl)cc2S1(=O)=O,·,·,·,·,·,-15,·,·
CC(=O)Oc1cc2cccc(OC(C)=O)c(=O)c2c(OC(C)=O)c1OC(C)=O,81*,-61*,-12,105*,14,8,29,36
COc1ccc(C(=O)NCCS(=O)(=O)NC(C)c2ccccc2)cc1 (centres undefined),5,1,·,1,-4,-6,·,·
Cc1nc2c3ccccc3nc(NNC(=O)CCC(=O)N3CCC(C)CC3)n2n1,-1,-19,·,-1,5,3,·,·
COc1cc(/C=N/NC(=S)Nc2cccc(C(=O)O)c2)ccc1O,9,-12,5,3,4,-4,·,·
N#CC12C(N)=NC3(OCCO3)C1(C#N)C1=C(CCC1)NC2c1ccccc1 (centres undefined),35*,-8,-7,64*,63*,1,18,24

# Compound activity (PubChem BioAssay)
